Results as given in PubChem BioAssay AID504720 (Sanford-Burnham Center for Chemical Genomics, 2011).
Hit rate of the full screen: of about 350,000 compounds, about 1,100 (0.31%) were called active. For the sample, actives were picked, then their nearest neighbours and some compounds at random. A number with no mark means an inactive call. No stated cut-off is given here; in the data, active means activation above about 50%; inactive means the rest.

Molecular target: Endoribonuclease toxin MazF (Escherichia coli (strain K12)) (UniProt P0AE70)
Sequence (P0AE70 whole entry, looked up): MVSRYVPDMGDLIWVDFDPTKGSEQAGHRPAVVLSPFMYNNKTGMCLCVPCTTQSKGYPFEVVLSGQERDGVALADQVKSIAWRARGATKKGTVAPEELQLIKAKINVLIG
Assay: activators of E. coli MazEF toxin-antitoxin RNase, primary screen, biochemical, fluorescence, uHTS (AID 504720)
Settings: FAM/BHQ RNA-DNA oligo cleavage fluorescence, 5 h, at 20 µM, stronger effect = higher value

Row | Compound | activation
1 | O=S(=O)(c1cnccc1N1CCN(/N=C/c2ccc(Br)cc2)CC1)N1CCCCC1 | -7.86%
2 | O=C(COC(=O)c1ccc(F)cc1F)Nc1ncccn1 | -2.63%
3 | CCOC(=O)CSc1nc(C)cc2c1C(=O)OC2 | 2.74%
4 | CCOC(=O)c1cc(NC(=O)c2cccnc2)ccn1 | 0.906%
5 | O=C(Nc1ccc2oc(-c3ccccc3F)nc2c1)c1ccco1 | 1.3%
6 | CC(C)(C)OC(=O)CNC(=O)c1[nH]cnc1C(=O)N[C@@H](CCCCN)C(=O)OC(C)(C)C | -1.01%
7 | Cc1ccc(S(=O)(=O)N2CCN(C(=O)COC(=O)c3c(C)cc(C)cc3C)CC2)c(C)c1 | 2.63%
8 | CCCC1(C(=O)OC)NC(c2ccco2)C2C(=O)N(C)C(=O)C21 (stereo not given) | -13%
9 | O=c1cc(CN2CCN(c3cccc(Cl)c3)CC2)c2cc3c(cc2o1)CCCC3 | -4.83%
10 | CN(C)Cc1c(O)ccc2occ(C(O)c3ccccc3)c12 (stereo not given) | 8.71%
11 | COc1ccc(NC(=O)CSc2nnc(-c3ccccc3F)n2C2CC2)cc1S(N)(=O)=O | 3.2%
12 | Cc1cccc(N=Nc2c(O)[nH]c3ccc(F)cc23)c1 | 946% (active)
13 | CCCCCCNCCn1cnc2c(N)ncnc21 | 2.79%
14 | CN(C)c1ccc(C2N(C)C(=O)c3ccccc3N2C)cc1 (stereo not given) | -0.422%
15 | CCOC(=O)c1ccc(NC(=O)c2ccc(NC(=O)C3CCCO3)cc2)cc1 (stereo not given) | 2.03%
16 | Cc1c(C(=O)NCCN2C(=O)S/C(=C\c3cccs3)C2=O)cccc1[N+](=O)[O-] | 9.61%
17 | O=C(NCc1cccc(Cl)c1)C1=CC=CN2CCS(=O)(=O)N=C12 | -3.56%
18 | CCOC(=O)c1c(C)[nH]c(C)c1C(=O)COC(=O)/C=C/c1cccc([N+](=O)[O-])c1 | 3.22%
19 | O=C(Cc1ccccc1)Nc1ccc(NC(=O)c2cccnc2)cc1 | -0.44%
20 | COCCCNC(=O)c1c(F)c(F)c(F)c(F)c1F | 5.56%
21 | CC(C)(C)C1CCC(C(=O)Nc2cccnc2)CC1 (stereo not given) | 5.13%
22 | Cc1ccccc1OCc1nnc(SCC(=O)N2c3ccccc3Sc3ccc(Cl)cc32)o1 | -5.1%
23 | CCOC(=O)N1CCN(C(=O)c2ccc3nc4cc(Cl)ccc4c(=O)n3c2)CC1 | -2.93%

Row | Compound | activation
24 | COc1ccc(S(=O)(=O)N2CCOC23CCN(S(=O)(=O)c2ccc([N+](=O)[O-])cc2)CC3)cc1 | 5.08%
25 | O=C1CC(Sc2ncn[nH]2)C(=O)N1c1ccccc1 (stereo not given) | 3.68%
26 | CN(C(=O)CC(NC(=O)c1ccccc1)(c1ccccc1)c1ccccc1)c1ccccc1 | 10.5%
27 | CC(=O)c1ccc(NC(=O)c2ccc3c(Cl)c4c(nc3c2)CCCC4)cc1 | 61.1% (active)
28 | CC(C)(C)N(Cc1ccccc1)C(=O)COC(=O)CCc1c[nH]c2ccccc12 | 5.36%
29 | O=C(O)C(c1ccccc1)N1C(=O)/C(=C\c2ccc(-c3cccc(Cl)c3)o2)SC1=S (stereo not given) | 199% (active)
30 | CC(=O)c1sc(NC(=O)C2=NN(c3ccccc3)C(=O)CC2)nc1C | 0.238%
31 | CCC(=O)Nc1cccc(NC(=O)c2cccnc2)c1 | 335% (active)
32 | Cc1ccc(N=Cc2c(O)n(-c3nccs3)c(=O)c3ccccc23)c(C)c1 | 1250% (active)
33 | CCOc1ccc(N(CC(=O)NCCOc2ccccc2OC)S(=O)(=O)c2ccccc2)cc1 | -0.33%
34 | O=C(NC(=S)Nc1cc(C(F)(F)F)ccc1N1CCOCC1)c1ccc(-c2cccc(Cl)c2)o1 | -2.26%
35 | CC(=O)Nc1ccc(C(=O)N(C2=NC(C)CS2)c2ccc(Cl)cc2)cc1 (stereo not given) | 2.92%
36 | CN(CCNC(=O)c1cc2c(-c3ccccc3F)nn(C)c2s1)C1CCCCC1 | 18.1%
37 | Cn1nc(C(F)(F)F)cc1-c1ccc(/C=C(\C#N)C(=O)c2cccc(C(F)(F)F)c2)s1 | 730% (active)
38 | COC(=O)Cn1c(=NC(=O)CSCC(=O)Nc2cc(C)on2)sc2ccccc21 | 5.86%
39 | CSc1ccccc1C(=O)OCC(=O)N1CCN(C(C)=O)CC1 | 1.11%
40 | Cc1ccccc1Nc1c([N+](=O)[O-])ccc2nonc12 | -7.83%
41 | CN=C(c1ccccc1)c1c(C)cccc1C | 0.32%
42 | COc1cc(OC)c(C(=S)N2CCCC2)cc1OC | 9.16%
43 | COc1cccc2c1OCC(CN1CCN(C3CCCCC3)C(CCO)C1)=C2 (stereo not given) | 0.264%
44 | O=C(COC(=O)c1cccc(Cl)c1)NC(=O)NCc1ccccc1 | -3.25%
45 | Cc1nc([N+](=O)[O-])cn1CC(=O)Nc1ccc(Cl)cc1 | 7.49%
46 | CC(C)Cn1c(CCC(=O)O)ccc1-c1cccs1 | -11.1%

Row | Compound | activation
47 | CCO/C=C1\C(=O)N(c2ccc(OCC)cc2)C(=O)c2ccccc21 | 5.56%
48 | COCCNC(=S)N1CCN(C)CC1 | -2.39%
49 | CN(C(=O)CN1C(=O)NC(C)(CCc2ccccc2)C1=O)c1ccccc1 (stereo not given) | -1.8%
50 | O=C1CN(C(=O)c2cc(F)cc(F)c2)c2ccccc2N1 | 10.5%
51 | OCCC1CN(Cc2ccc3nsnc3c2)CCN1C1CCCCC1 (stereo not given) | 5.81%
52 | O=C(c1ccc(Cl)nc1)N1CCN(S(=O)(=O)c2ccc3c(c2)OCCO3)CC1 | 2.83%
53 | OCC[C@H]1C[C@H](O)[C@@H](O)[C@]2(CCc3ccccc3O2)O1 | 2.25%
54 | CCn1c(/C=C/c2ccc([N+](=O)[O-])o2)nc2ccccc2c1=O | 1270% (active)
55 | O=C1N[C@H](Cc2c[nH]c3ccccc23)COC(=O)[C@H](Cc2ccc(F)cc2)C/C=C\C[C@H]1CC(=O)N(CCO)Cc1ccccc1 | -14.8%
56 | O=C(Nc1ccc2oc(-c3ccc4ccccc4c3)nc2c1)c1cccs1 | 57.7% (active)
57 | COc1cc(/C=N/NC(=O)c2cccnc2)ccc1OC(=O)c1cccc(Br)c1 | 8.67%
58 | COc1ccc(N2CCN(Cc3ccc(Br)s3)CC2)cc1 | -3.28%
59 | Cc1ccsc1CNn1cnnc1SCc1ccccc1F | 54.5% (active)
60 | O=C(Nc1ncc2c(n1)-c1ccccc1OC2)c1ccc(Cl)cc1 | 3.08%
61 | C=CCSc1nc(Cc2ccc(Cl)cc2)nc2ccccc12 | -10.7%
62 | CCC(C(=O)NC1CCCCC1)N(C(=O)c1snc(C(N)=O)c1N)c1ccc(OC)cc1OC (stereo not given) | 8.72%
63 | COCCNc1nc(-c2ccccc2)nc2c1oc1ccccc12 | 10.6%
64 | Cc1ccccc1CSc1nnc(-c2cccnc2)n1N | -17.4%
65 | C=CCn1c(-c2ccc(Cl)cc2)ccc(C#N)c1=O | 2.85%
66 | CCOc1ccc(/C=C/C(=O)OCC(=O)c2ccccc2OC)cc1OC | -8.54%
67 | CCC(=O)CC(c1ccc([N+](=O)[O-])cc1)c1c(O)c2ccccc2oc1=O (stereo not given) | 1%
68 | Cc1scc(C(=O)NNC(=S)NCC(C)C)c1C | 5.32%
69 | CC(=O)OC1CCC2(C)C(=CCC3C4CC(=O)N(O)C(=O)C4(C)CCC32)C1 (stereo not given) | 1.13%

Row | Compound | activation
70 | CCC(=O)OCc1c(C(F)(F)F)nn(C)c1Oc1cccc(C(F)(F)F)c1 | -2.22%
71 | Cc1c(C(=O)NCCN(C)C)oc2ccc(S(=O)(=O)N3CCCC3)cc12 | 111% (active)
72 | CCN1C[C@@H]2[C@@H]3C(=O)N(Cc4ccccc4)C(=O)[C@@H]3[C@](Cc3ccccc3)(C(=O)OC)N2C1=NC1CCCCC1 | 37.9%
73 | CCN(CC(=O)NCc1cccs1)C(=O)c1cccc(S(=O)(=O)Nc2ccccc2OC)c1 | 2.02%
74 | CCOCCCNC(=O)C(NC(=O)c1ccccc1O)c1ccccc1 (stereo not given) | -12.8%
75 | O=c1c2ccccc2nc(/C=C/c2ccco2)n1-c1ccccc1O | -0.876%
76 | O=C(COC(=O)CNC(=O)C1CCCCC1)NCc1ccccc1 | 0.98%
77 | CN(c1ccccc1)c1ccc([N+](=O)[O-])c2nonc12 | 72.5% (active)
78 | COc1ccc(CNC(=O)CCC(=O)Nc2nnc(C(C)C)s2)cc1 | 7.7%
79 | NC1=NC(=O)C(Cc2cccc(Cl)c2Cl)S1 (stereo not given) | -10%
80 | CCCCn1c(N)c(N(CC(C)C)C(=O)c2ccc(-n3c(C)ccc3C)cc2)c(=O)[nH]c1=O | -0.38%
81 | O=C(NCCCNC(=O)NC1CCCCC1)NC1CCCCC1 | 6.46%
82 | Cc1noc(NS(=O)(=O)c2ccc(N3CC(O)=C(c4ccccc4)C3=N)cc2)c1C | -0.03%
83 | CCOc1ccc(N2C(=O)/C(=C/c3ccc(C)o3)N(C)C2=S)cc1 | 53.2% (active)
84 | COc1ccc(N=Nc2c(-c3ccc(OC)cc3)[nH]oc2=O)cc1 | 61.5% (active)
85 | O=C(CN1CCN(c2ccc(O)cc2)CC1)Nc1ccc(-c2ccccc2)cc1 | 111% (active)
86 | COc1cc(S(=O)(=O)N2CCN(C(=O)C3CC3)CC2)ccc1NC(C)=O | 3.42%
87 | C/C(=N\OC(=O)c1ccccc1)c1c(C)nc2cc(C)ccn12 | 4.56%
88 | CC(C(=O)Nc1ccc(O)c(C(=O)O)c1)N1C(=O)/C(=C/c2cccs2)SC1=S (stereo not given) | 3.14%
89 | Cc1c(Cl)cccc1NC(=S)N(Cc1ccccc1)Cc1cccnc1 | 13.1%
90 | O=C1C2(Cl)C3(Cl)C4(Cl)C(Cl)(Cl)C5(Cl)C3(Cl)C1(Cl)C5(Cl)C24Cl (stereo not given) | 65.6% (active)
